The nature of experiment [1]: inhibitors of CD8+ T cell-vesicle binding, pilot screen, LFA-1/ICAM-1 modulator project, MLPCN validation set, flow cytometry (AID 2523;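 active means response below a set limit, under 55% cells CD8-positive and vesicle-bound, and CD8 cells' 90th-percentile brightness under 279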;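 on vesicle binding response: mean PE anti-B7-1 fluorescence of CD8+ cells relative to row control; 100% = QL9-loaded vesicles with DMSO vehicle in the same plate row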). As to conditions: 2C mouse CD8+ T cells, at 7 µM, stronger effect = lower value; double positive events: measured here: CD8+/vesicle+ event percentage.
For experiment [2], the target named is Integrin beta-1 (Homo sapiens) + Integrin alpha-4 (Homo sapiens) (UniProt P13612+P05556). Kind of experiment: inhibition of HUTS-21 binding to VLA-4, pilot screen, VLA-4 allosteric modulator project, U937 cells, HUTS-21 mAb, flow cytometry, validation set (AID 2674;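 active means inhibition above 50%, about 3 SD of the validation set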;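 further: antibody binding induced by the VLA-4 ligand LDV present at three times its Kd; 0% = LDV ligand with antibody and no compound and 100% = antibody without LDV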). As to conditions: HUTS-21 LIBS mAb binding, at 6.7 µM, stronger effect = higher value, binding induced by LDV ligand. (In general: Flow cytometry measures light scatter and fluorescence of single cells or particles in a stream.)

Experiment [3] can be described thus: superoxide lowering in aged yeast cells, pilot screen, validation compound set (AID 2706;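 active means superoxide response below 65% of plate, a cut near 3 SD across the whole screen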;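 further: yeast exposed to compound for one week at 30 degrees C before staining; 100% = mean of all compound wells on the same plate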). The note with it: S. cerevisiae aging, superoxide DHE fluorescence; at 10 µM, stronger effect = lower value.
Experiment [4] deals with Beta-adrenergic receptor kinase 1 (Homo sapiens) (UniProt P25098). Kind of experiment: GRK2 binders displacing RNA aptamer, biochemical, validation, human GRK2, bead flow cytometry (AID 488806;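 active means aptamer binding inhibition above 30%, about 3 SD of noise from non-fluorescent compounds; inactive means inhibition at or below 30%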). The note with it: bead-bound GRK2, FAM-aptamer displacement, at 10 µM, stronger effect = higher value.
Experiment [5] concerns the target Beta-2 adrenergic receptor (Homo sapiens) (UniProt P07550). The experiment can be described thus: beta2AR agonists driving receptor internalization, pilot screen, cell-based, FAP fluorogen, flow cytometry, validation set (AID 504459;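 active means percent response above 42, roughly 3 SD of non-fluorescent test compounds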;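 further: agonist-driven loss of surface beta2AR via internalization measured by FAP dye flow cytometry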). The note with it: Am2.2-beta2AR cells, FAP surface receptor flow cytometry; at 10 µM; stronger effect = higher value.
For experiment [6], the target named is AP-2 complex subunit beta (Homo sapiens) (UniProt P63010). The experiment can be described thus: inhibitors of arrestin peptide binding to AP2, pilot screen, biochemical, validation set, GST-AP2 beads, flow cytometry (AID 504541).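 Further: AP2 carries R879A mutation and is captured from E. coli lysate; bead-bound FITC arrestin peptide fluorescence measuring arrestin peptide binding to AP2; 0% = DMSO wells and 100% = excess unlabeled arrestin peptide control.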 The note with it: FITC arrestin peptide, at 10 µM, stronger effect = higher value, AP2 beta2 appendage fragment, R879A mutant.
Experiment [7] can be described thus: yeast V-ATPase proton transport modulators, S. cerevisiae, pHLuorin, HTS validation (AID 504600; in the data active means response above about 15%;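 further: plate controls were DMSO for no effect and reference compound for full effect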). The note with it: S. cerevisiae pHLuorin cytosolic pH, at 10 µM, stronger effect = higher value.
Experiment [8] concerns anti-desmoglein-3 scFv antibody binding to human DSG3. The experiment can be described thus: inhibitors of anti-DSG3 scFv binding to DSG3, pilot screen, biochemical, validation compound set, bead-based, flow cytometry (AID 588368;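 active means binding below the plate cutoff, the plate median minus 3 SD, with a reading above zero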;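 further: signal is the median channel fluorescence of bead-bound GFP antibody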). The note with it: Protein G beads, DSG3-Fc, scFv-GFP binding, at 10 µM, stronger effect = lower value.
The nature of experiment [9]: inhibitors of fungal efflux pumps CDR1, CDR2, MDR1, pilot screen, validation compound set, multiplex, phenotypic (AID 588506;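 active means efflux inhibition above 0.42, the validation set average plus 4 SD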;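 further: Nile Red retained in cells so higher fluorescence means more efflux inhibition; 0 = negative control wells and 1 = enniatin B 25 µM full block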). As to conditions: S. cerevisiae pump-expressing triplex, Nile Red efflux flow cytometry; at 10 µM; stronger effect = higher value; the pumps come from Candida albicans.
Experiment [10] deals with ATP-binding cassette sub-family B member 6 (Homo sapiens) (UniProt Q9NP58). The experiment can be described thus: ABCB6 transporter inhibitors, pilot screen, K562-ABCB6 cells, flow cytometry, validation set (AID 588550;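 active means inhibition above the screen-wide mean plus 3 SD, about 51%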;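 further: 0% = DMSO wells and 100% = benzethonium chloride 70 µM positive control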). As to conditions: K562-ABCB6 porphyrin accumulation, 1 h, at 10 µM, stronger effect = higher value.
Experiment [11] in a line: promoters of myeloid differentiation in arrested cells, primary screen, cell-based, GFP/MAC1 double positive, flow cytometry, validation set (AID 588685;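 active means differentiation response of at least 50%, scaled between solvent and reference control, from cells with both markers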;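 further: compound exposure lasts four days before antibody staining and flow analysis; 0% = DMSO wells and 100% = 5 µM fulvestrant positive control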). As to conditions: ER-HoxA9 marrow cells, stronger effect = higher value, normalized: vehicle 0, fulvestrant 100.
A short description of experiment [12]: RPL19A-GFP modulators, yeast TOR pathway, confirmation, cell-based, S. cerevisiae, flow cytometry, cherry picks, mother/daughter gates (AID 2270;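 active means GFP response below 50% of the DMSO control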). As to conditions: S. cerevisiae RPL19A-GFP strain, 3 h, at 10 µM, stronger effect = lower value, 100 = same GFP as DMSO wells.
Experiment [13] can be described thus: LAP4-GFP expression modulators in yeast, confirmation, cell-based, cherry picks, flow cytometry, mother/daughter gates (AID 2271;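 active means GFP response above 150% of the DMSO control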;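 further: ratio of sample to DMSO plate mean so 100% equals DMSO level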). As to conditions: S. cerevisiae LAP4-GFP strain, 3 h, at 10 µM, stronger effect = higher value, 100 means same as DMSO control.
Experiment [14] is described as follows: modulators of MEP2-GFP levels in yeast, confirmation, S. cerevisiae, flow cytometry GFP, cherry picks (AID 2272;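 active means GFP response above 150% of the DMSO control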;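 further: ratio of well signal to plate DMSO mean so 100% equals DMSO level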). The note with it: S. cerevisiae MEP2-GFP strain, 3 h, at 10 µM, stronger effect = higher value.
The nature of experiment [15]: AGP1-GFP expression modulators, hit retest, confirmation, cell-based, flow cytometry, S. cerevisiae, cherry picks (AID 2273;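 active means GFP response above 150% of the DMSO level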;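 further: median GFP channel fluorescence over the whole cell population gate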). As to conditions: S. cerevisiae AGP1-GFP strain, 3 h, at 10 µM.
The nature of experiment [16]: modulators of CIT2-GFP expression in yeast, confirmation, S. cerevisiae, GFP fusion, cherry picks, mother/daughter gates (AID 2274;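 active means GFP response above 150% of the DMSO level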). The note with it: S. cerevisiae CIT2-GFP strain, flow cytometry, 3 h; at 10 µM; stronger effect = higher value.

The values that follow come from PubChem BioAssay.

Molecules are shown by their SMILES. Calls of active or inactive are those of the source.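 How the source made its calls, unless noted: active means inhibition above 54%, about 3 SD of non-fluorescent compounds; inactive means the rest.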

Chain of Beta-2 adrenergic receptor (Homo sapiens) (P07550 whole entry, looked up): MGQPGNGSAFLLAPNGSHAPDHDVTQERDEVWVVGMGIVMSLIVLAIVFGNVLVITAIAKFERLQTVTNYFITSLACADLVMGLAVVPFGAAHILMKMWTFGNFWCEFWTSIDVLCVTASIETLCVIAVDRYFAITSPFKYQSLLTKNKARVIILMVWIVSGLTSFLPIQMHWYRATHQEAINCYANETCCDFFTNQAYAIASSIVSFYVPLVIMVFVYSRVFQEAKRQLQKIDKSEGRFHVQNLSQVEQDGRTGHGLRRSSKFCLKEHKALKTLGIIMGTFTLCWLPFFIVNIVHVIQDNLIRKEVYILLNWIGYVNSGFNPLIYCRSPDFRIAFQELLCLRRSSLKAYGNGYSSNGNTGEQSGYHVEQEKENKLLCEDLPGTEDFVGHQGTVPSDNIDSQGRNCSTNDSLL
Chain of AP-2 complex subunit beta (Homo sapiens) (P63010 whole entry, looked up, the tested form may be a part, one chain of several): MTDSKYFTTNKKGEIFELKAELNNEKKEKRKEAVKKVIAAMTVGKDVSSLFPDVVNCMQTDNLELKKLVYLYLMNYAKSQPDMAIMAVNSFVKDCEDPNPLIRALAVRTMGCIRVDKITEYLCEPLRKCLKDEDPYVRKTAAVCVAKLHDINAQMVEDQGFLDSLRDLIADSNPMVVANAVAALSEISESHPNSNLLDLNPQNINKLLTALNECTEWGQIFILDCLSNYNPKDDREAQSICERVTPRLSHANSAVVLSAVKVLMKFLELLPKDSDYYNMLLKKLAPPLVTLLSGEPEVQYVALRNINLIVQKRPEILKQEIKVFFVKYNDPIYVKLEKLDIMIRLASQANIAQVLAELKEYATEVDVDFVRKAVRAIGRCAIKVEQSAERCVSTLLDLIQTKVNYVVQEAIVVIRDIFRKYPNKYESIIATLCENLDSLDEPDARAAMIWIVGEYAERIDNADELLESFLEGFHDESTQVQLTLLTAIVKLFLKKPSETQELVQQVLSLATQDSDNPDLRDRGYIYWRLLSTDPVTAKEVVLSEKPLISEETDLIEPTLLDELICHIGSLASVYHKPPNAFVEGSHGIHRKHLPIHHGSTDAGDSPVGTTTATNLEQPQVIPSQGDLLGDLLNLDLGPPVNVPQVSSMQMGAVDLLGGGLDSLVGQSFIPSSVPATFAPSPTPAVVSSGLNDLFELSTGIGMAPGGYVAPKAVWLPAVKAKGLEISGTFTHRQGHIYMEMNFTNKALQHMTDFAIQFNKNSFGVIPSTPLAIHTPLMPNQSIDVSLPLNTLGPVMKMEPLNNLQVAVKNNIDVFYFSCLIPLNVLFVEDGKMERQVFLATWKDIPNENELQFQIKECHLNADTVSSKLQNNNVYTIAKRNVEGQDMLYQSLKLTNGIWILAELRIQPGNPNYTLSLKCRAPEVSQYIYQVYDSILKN
Chain of Integrin beta-1 (Homo sapiens) + Integrin alpha-4 (Homo sapiens) (P05556 whole entry, looked up): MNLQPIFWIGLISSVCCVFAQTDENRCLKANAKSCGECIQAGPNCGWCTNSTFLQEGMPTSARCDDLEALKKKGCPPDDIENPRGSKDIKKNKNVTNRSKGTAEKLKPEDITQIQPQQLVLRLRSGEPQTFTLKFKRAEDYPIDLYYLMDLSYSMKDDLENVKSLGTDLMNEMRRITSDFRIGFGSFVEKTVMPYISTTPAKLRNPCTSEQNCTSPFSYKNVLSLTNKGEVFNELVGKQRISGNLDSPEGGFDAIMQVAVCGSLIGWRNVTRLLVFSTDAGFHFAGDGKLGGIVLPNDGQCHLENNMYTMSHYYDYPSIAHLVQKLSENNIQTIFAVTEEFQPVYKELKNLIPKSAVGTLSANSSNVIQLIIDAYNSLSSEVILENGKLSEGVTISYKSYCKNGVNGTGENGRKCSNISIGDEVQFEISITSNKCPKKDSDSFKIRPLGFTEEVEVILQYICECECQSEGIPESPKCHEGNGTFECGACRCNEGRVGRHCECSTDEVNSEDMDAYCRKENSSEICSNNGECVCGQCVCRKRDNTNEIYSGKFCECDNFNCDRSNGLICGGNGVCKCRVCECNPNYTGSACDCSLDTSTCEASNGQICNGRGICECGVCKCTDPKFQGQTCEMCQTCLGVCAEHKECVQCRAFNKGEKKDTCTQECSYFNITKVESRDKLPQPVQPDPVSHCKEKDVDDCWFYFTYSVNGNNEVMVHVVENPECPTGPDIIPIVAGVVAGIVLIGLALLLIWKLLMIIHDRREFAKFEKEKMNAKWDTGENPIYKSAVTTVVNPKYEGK
Chain of Integrin beta-1 (Homo sapiens) + Integrin alpha-4 (Homo sapiens) (P13612 whole entry, looked up): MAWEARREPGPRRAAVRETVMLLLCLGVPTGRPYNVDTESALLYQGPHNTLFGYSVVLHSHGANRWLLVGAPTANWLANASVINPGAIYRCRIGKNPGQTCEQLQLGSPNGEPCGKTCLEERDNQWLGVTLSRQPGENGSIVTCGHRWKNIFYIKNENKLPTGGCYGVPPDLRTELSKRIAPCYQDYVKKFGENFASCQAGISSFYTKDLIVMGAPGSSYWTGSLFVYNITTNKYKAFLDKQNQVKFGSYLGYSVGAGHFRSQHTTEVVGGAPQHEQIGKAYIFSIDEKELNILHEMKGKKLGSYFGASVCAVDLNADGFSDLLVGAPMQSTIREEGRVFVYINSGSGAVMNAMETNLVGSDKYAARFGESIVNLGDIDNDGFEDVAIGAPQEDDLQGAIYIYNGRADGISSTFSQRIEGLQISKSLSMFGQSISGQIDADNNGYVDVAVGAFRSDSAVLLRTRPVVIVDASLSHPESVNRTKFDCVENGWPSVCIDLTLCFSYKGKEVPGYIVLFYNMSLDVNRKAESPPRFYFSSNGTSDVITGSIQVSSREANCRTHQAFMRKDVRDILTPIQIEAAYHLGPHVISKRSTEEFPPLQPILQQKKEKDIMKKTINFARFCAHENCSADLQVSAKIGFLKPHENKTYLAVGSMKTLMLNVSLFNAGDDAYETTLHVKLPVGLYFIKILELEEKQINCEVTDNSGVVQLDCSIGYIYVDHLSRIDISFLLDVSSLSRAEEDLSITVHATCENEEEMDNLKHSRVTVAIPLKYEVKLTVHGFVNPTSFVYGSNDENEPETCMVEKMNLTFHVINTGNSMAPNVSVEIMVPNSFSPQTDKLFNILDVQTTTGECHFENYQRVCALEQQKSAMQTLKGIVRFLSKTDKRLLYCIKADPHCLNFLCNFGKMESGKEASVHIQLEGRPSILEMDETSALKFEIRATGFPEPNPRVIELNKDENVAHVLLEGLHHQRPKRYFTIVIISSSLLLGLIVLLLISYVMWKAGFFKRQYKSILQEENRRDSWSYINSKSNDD
Chain of Beta-adrenergic receptor kinase 1 (Homo sapiens) (P25098 whole entry, looked up): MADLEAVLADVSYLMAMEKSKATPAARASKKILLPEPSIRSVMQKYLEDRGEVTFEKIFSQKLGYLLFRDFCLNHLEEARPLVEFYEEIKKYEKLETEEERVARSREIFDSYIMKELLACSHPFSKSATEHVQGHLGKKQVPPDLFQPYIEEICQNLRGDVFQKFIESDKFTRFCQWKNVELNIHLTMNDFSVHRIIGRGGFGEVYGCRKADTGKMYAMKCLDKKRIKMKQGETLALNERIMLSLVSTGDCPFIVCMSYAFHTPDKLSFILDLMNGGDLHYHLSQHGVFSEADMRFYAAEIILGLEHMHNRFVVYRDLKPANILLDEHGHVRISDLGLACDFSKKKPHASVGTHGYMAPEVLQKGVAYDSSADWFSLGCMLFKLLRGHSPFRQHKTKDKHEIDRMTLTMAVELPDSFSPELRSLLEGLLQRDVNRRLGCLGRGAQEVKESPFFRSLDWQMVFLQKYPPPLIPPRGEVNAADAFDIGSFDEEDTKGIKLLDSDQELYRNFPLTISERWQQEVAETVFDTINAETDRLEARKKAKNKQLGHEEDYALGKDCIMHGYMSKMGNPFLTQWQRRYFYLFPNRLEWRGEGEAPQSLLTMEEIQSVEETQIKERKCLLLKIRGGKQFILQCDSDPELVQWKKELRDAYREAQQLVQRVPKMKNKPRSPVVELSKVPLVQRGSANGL
Chain of ATP-binding cassette sub-family B member 6 (Homo sapiens) (Q9NP58 whole entry, looked up): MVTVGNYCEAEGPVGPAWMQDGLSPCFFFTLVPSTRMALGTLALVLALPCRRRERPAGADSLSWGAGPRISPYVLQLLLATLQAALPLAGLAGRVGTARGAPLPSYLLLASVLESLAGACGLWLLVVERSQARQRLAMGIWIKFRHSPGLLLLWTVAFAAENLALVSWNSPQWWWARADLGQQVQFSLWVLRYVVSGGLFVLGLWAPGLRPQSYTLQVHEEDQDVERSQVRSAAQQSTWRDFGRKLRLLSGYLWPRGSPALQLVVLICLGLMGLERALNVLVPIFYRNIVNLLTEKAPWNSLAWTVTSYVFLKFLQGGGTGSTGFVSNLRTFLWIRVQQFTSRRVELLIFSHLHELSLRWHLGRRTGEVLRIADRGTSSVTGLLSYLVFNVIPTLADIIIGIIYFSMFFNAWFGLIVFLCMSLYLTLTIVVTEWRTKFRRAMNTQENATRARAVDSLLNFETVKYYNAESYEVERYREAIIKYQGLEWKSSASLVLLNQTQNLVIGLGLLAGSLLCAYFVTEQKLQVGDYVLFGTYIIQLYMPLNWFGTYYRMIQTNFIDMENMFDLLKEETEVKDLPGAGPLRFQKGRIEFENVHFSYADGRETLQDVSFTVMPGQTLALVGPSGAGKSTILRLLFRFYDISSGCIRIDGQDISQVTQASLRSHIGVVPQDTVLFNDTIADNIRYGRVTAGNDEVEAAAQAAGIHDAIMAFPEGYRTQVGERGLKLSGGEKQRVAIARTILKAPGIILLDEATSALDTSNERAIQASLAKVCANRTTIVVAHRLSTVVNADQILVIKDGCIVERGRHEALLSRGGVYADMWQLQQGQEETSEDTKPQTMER

In general, inhibition refers to the drop in the measured response relative to a control, in per cent. Consider `COc1ccc(Cl)cc1C(=O)NCCc1ccc(S(=O)(=O)NC(=O)NC2CCCCC2)cc1`, for which, in [1], the double positive events worked out at 60.4%. Also, the vesicle binding response in experiment [1] is 155% (inactive). The inhibition in [2] is -10.5% (inactive); in experiment [6] it was 3.88% (inactive); in [10] it was 8% (inactive). For the same molecule, in experiment [3], the superoxide response (% of plate) was 114% (inactive). For the same molecule, the aptamer binding inhibition in [4] was 4% (inactive). For the same molecule, the response in experiment [5] was -18.8% (inactive); in experiment [7] it was -2.06% (inactive). In [8], the binding (% of control) is 101% (inactive). Besides, in experiment [9], the efflux inhibition (fraction of control) is -0.28 (inactive). Besides, in experiment [11], the differentiation response is -10.4% (inactive).

`O=C(NCc1ccccc1Cl)NC(=O)c1ccccc1`: the double positive events in experiment [1] turned out to be 62%. In addition, in experiment [1], the vesicle binding response was 221% (inactive). Moreover, the inhibition in [2] was 6.46% (inactive); in experiment [6], 8.1% (inactive); in [10], 7% (inactive). In experiment [3], the superoxide response (% of plate) is 115% (inactive). Further, the aptamer binding inhibition in experiment [4] was 4% (inactive). Moreover, the response in experiment [5] is 0.79% (inactive); in [7] it was -5.42% (inactive). The binding (% of control) in [8] was 98.7% (inactive). The efflux inhibition (fraction of control) in experiment [9] is 0.19 (inactive). Further, in experiment [11], the differentiation response was 1.64% (inactive).

In turn, `C=CCN1C(=O)c2oc3ccccc3c(=O)c2C1c1ccc(O)c(OC)c1` (configuration not stated) gave a double positive events in experiment [1] of 60.1%. For the same molecule, the vesicle binding response in experiment [1] is 150% (inactive). Moreover, the values for the inhibition in experiment [2], in experiment [6] and in experiment [10] were 10.5% (inactive), -0.24% (inactive) and 0% (inactive), respectively. The superoxide response (% of plate) in experiment [3] is 102% (inactive). In addition, in experiment [4], the aptamer binding inhibition was 2% (inactive). Also, the figures for the response in experiment [5] and in experiment [7] were 105% (active) and 2.05% (inactive), respectively. Besides, the binding (% of control) in experiment [8] was 99.1% (inactive). Further, in experiment [9], the efflux inhibition (fraction of control) was 0.37 (inactive). Moreover, the differentiation response in experiment [11] is 40.8% (inactive).

In experiment [1], `COc1cc([C@@H]2c3cc4c(cc3[C@H](O)[C@H]3COC(=O)[C@H]23)OCO4)cc(OC)c1OC` returned a double positive events of 63.2%. In experiment [1], the vesicle binding response was 180% (inactive). In addition, the inhibition in experiment [2] is 38.9% (inactive); in [6], -1.6% (inactive); in [10], 7% (inactive). In [3], the superoxide response (% of plate) is 99.1% (inactive). Moreover, the aptamer binding inhibition in experiment [4] is 7% (inactive). Moreover, the response in experiment [5] is 22.7% (inactive); in experiment [7], 21% (active). Also, the binding (% of control) in experiment [8] was 102% (inactive). The efflux inhibition (fraction of control) in experiment [9] is -0.13 (inactive). The differentiation response in experiment [11] is -0.06% (inactive).

As to `Cc1ccc2c(c1)C1CN(C)CCC1N2C(=O)c1ccc(Cl)c(S(=O)(=O)N2CCOCC2)c1` (configuration not stated), the GFP response vs DMSO in experiment [12] and in experiment [14] was 102% (inactive) in each case. Besides, the GFP response relative to DMSO in experiment [13] is 107% (inactive). Moreover, the results for the GFP response, % of DMSO in experiment [15] and in experiment [16] were 102% (inactive) and 112% (inactive), respectively.

In the case of `C[C@H](NC(=O)Nc1ccccc1F)C(=O)O`, in experiment [1], the double positive events was 66%. In addition, the vesicle binding response in experiment [1] was 272% (inactive). The inhibition in experiment [2] was -12.7% (inactive); in [6], -4.89% (inactive); in experiment [10], 7% (inactive). The superoxide response (% of plate) in [3] was 106% (inactive). Besides, the aptamer binding inhibition in experiment [4] was 6% (inactive). The response in experiment [5] is -5.56% (inactive); in experiment [7], -9.72% (inactive). Also, in [8], the binding (% of control) was 101% (inactive). In addition, the efflux inhibition (fraction of control) in experiment [9] is -0.24 (inactive). For the same molecule, the differentiation response in experiment [11] was -10.4% (inactive).

Molecule `CCOC(=O)COc1ccc2c(=O)c(-c3ccccc3)coc2c1` displayed a double positive events in [1] of 61.7%. Further, the vesicle binding response in experiment [1] is 236% (inactive). The inhibition in experiment [2] is 21% (inactive); in experiment [6], 1.34% (inactive); in [10], -4% (inactive). In addition, the superoxide response (% of plate) in experiment [3] was 92.8% (inactive). The aptamer binding inhibition in experiment [4] was 0% (inactive). For the same molecule, the response was -10.5% (inactive) in experiment [5] and 0.65% (inactive) in experiment [7]. Moreover, the binding (% of control) in experiment [8] is 100% (inactive). In [9], the efflux inhibition (fraction of control) was -0.09 (inactive). Moreover, the differentiation response in experiment [11] was -7.94% (inactive).
